We go through 37 compounds from PubChem BioAssay (Tox21).

Several values for one entry are separate records, joined by “and”; a condition that tells them apart may be missing. Equal values may be shown once. Results filed as inconclusive are left out. Entries that show only a call come without a potency. Some compounds were tested as several samples or in several runs, with calls that do not always agree. Activity calls are given as the source filed them. Calls come from the whole dose curve; as a rule, active = well fitted curve in the direction sought with a large enough effect in the repeat runs; inconclusive = weak or mixed curves; inactive = no such curve, though single readings can be large; an effect the other way counts as inactive or inconclusive.
Potency is the fitted concentration of half-maximal effect.

Chain of Nuclear receptor subfamily 1 group I member 2 (Homo sapiens) (O75469 whole entry, looked up): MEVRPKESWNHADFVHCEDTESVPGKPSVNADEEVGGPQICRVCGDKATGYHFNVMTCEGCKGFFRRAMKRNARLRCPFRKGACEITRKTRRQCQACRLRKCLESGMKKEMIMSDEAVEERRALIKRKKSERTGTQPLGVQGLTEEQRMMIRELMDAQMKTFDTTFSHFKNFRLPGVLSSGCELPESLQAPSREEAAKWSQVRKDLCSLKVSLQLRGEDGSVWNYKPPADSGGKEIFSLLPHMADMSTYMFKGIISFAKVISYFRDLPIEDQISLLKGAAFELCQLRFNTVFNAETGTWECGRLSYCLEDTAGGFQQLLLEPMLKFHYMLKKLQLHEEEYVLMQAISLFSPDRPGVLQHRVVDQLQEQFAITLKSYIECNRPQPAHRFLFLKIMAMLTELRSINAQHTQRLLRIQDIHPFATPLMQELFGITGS

System in one experiment: not listed separately
As to the kind of experiment: Caspase-3/7 induction in CHO-K1 cells by small molecules, qHTS assay (AID 1346980). Note: nearly all actives have a fitted effect of over 15% in size. Particulars: CHO-K1 caspase-3/7 induction, Caspase-Glo luminescence, 17 h; series mostly up to 92.4 µM. The procedure, abridged:
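Wild-type cells were seeded at 1,500 per well and settled 5 hr at 37 C, 5% CO2, then exposed to DMSO-dissolved compounds for 17 hr. Caspase-Glo 3/7 reagent was added, and luminescence was read after 30min at room temperature.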
Consider `Fc1ccc(Oc2ccnc3cc(Cl)cc(Cl)c23)cc1`, for which the Potency result is “inactive”.

Consider `N#CCCC(Br)(C#N)CBr` (centres undefined), for which the Potency result is “inactive”.

As for `COc1cc(C=O)cc2c1[C@H](COC(N)=O)[C@]1(OC(C)=O)ON2C[C@H]2[C@@H]1N2C(C)=O`, the Potency was 61.1 µM (active).

As to `O=c1ssc(Cl)c1Cl`, the Potency entry was “inactive”.

For `C[C@]12CC[C@@H]3c4ccc(OC(=O)N(CCCl)CCCl)cc4CC[C@H]3[C@@H]1CC[C@@H]2O`, the Potency entry was “inactive”.

With `CCCCCCCCCCCCCCCC[n+]1ccccc1`, the Potency entry is “inactive”.

As to `O=[N+]([O-])c1cc(Cl)ccc1Cl`, the Potency result was “inactive”.

Turning to `NC(=O)CCl`, the Potency result was “inactive”.

Turning to `CC1(c2ccc(Oc3ccccc3)cc2)OC(=O)N(Nc2ccccc2)C1=O` (centres undefined), the Potency result was “inactive”.

Turning to `COC(=O)N(C(=O)N1COC2(C(=O)OC)Cc3cc(Cl)ccc3C2=N1)c1ccc(OC(F)(F)F)cc1` (centres undefined), the Potency result was “inactive”.

Consider `Cc1c(Cl)c(=O)oc2cc(OP(=O)(OCCCl)OCCCl)ccc12`, for which the Potency result was “inactive”.

Regarding `O=C1NCN(c2ccccc2)C12CCN(CC1COc3ccccc3O1)CC2` (centres undefined), the Potency entry is “inactive”.

`CCC(C)(C)C(=O)OC1=C(c2ccc(Cl)cc2Cl)C(=O)OC12CCCCC2`: the Potency result is “inactive”.

With `C[C@H]1O[C@@H](O[C@H]2[C@@H](O)C[C@H](O[C@H]3[C@@H](O)C[C@H](O[C@H]4CC[C@@]5(C)[C@H](CC[C@@H]6[C@@H]5CC[C@]5(C)[C@@H](C7=CC(=O)OC7)CC[C@]65O)C4)O[C@@H]3C)O[C@@H]2C)C[C@H](O)[C@@H]1O`, the Potency entry is “inactive”.

As to `CCC(C)c1cc(C(C)(C)C)cc(-n2nc3ccccc3n2)c1O` (centres undefined), the Potency entry was “inactive”.

With `Oc1ccc(C(=C(Cl)Cl)c2ccc(O)cc2)cc1`, the Potency result is “inactive”.

Consider `c1ccc(OCC2CO2)cc1` (centres undefined), for which the Potency entry was “inactive”.

For `CCCCN(CCCC)C(=S)[S-].CCCCN(CCCC)C(=S)[S-].[Zn+2]`, the Potency result was “inactive”.

For `Oc1ccc(C2(c3ccc(O)cc3)c3ccccc3-c3ccccc32)cc1`, the Potency result is “inactive”.

Regarding `CCc1ccccc1C`, the Potency result is “inactive”.

For the compound `Nc1ccccc1C(=O)OC/C=C/c1ccccc1`, the Potency entry is “inactive”.

On to `COc1ccc(OC)c(CC(C)N)c1` (centres undefined), for which the Potency result was “inactive”.

Consider `CC(Cl)CN(C)C` (centres undefined), for which the Potency result is “inactive”.

Turning to `CCCSP(=O)(OCC)SCCC`, the Potency result was “inactive”.

For `CCCCCCCCCCCCCCCCCCn1cc[n+](C)c1`, the Potency result is “inactive”.

`c1ccc2cc3c(cc2c1)-c1cccc2cccc-3c12`: the Potency result was “inactive”.

With `CN(C)S(=O)(=O)N(SC(F)(Cl)Cl)c1ccccc1`, the Potency entry is “inactive”.

For `[CH3][Hg][Cl]`, the Potency result was “inactive”.

Consider `COC[C@H](C)N(C(=O)CCl)c1c(C)csc1C`, for which the Potency entry is “inactive”.

System in another experiment: not listed separately
The experiment in a line: Caspase-3/7 induction in HepG2 cells by small molecules, qHTS cell viability counter screen (AID 1346981). Note: nearly all actives have a fitted effect of over 30% in size. Particulars: CellTiter-Fluor fluorescence, 17 h; series mostly up to 92.4 µM. The procedure, abridged: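 Cell viability is measured as a cytotoxicity counter screen alongside the Caspase-Glo 3/7 readout in identical wells. Wild-type HepG2 cells are treated with test compounds for 16 hr at 37 C before CellTiter-Fluor addition and a 1-hr incubation.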
Background: Quantitative high-throughput screening tests each substance at several concentrations.
Take `CC(C)(c1ccc(O)c(-c2ccccc2)c1)c1ccc(O)c(-c2ccccc2)c1`: the Potency was 61.1 µM (active).

`Fc1ccc(Oc2ccnc3cc(Cl)cc(Cl)c23)cc1`: the Potency entry is “inactive”.

In the case of `COc1cc(C=O)cc2c1[C@H](COC(N)=O)[C@]1(OC(C)=O)ON2C[C@H]2[C@@H]1N2C(C)=O`, the Potency is 2.73 µM (active).

`C[C@]12CC[C@@H]3c4ccc(OC(=O)N(CCCl)CCCl)cc4CC[C@H]3[C@@H]1CC[C@@H]2O`: the Potency entry is “inactive”.

For the compound `CCCCCCCCCCCCCCCC[n+]1ccccc1`, the Potency was 63.9 µM (active) and 61.1 µM (active) and 26.9 µM (active).

Regarding `O=[N+]([O-])c1cc(Cl)ccc1Cl`, the Potency result was “inactive”.

Consider `ClCc1ccccc1CCl`, for which the Potency result was “inactive”.

Consider `NC(=O)CCl`, for which the Potency entry is “inactive”.

Consider `CC1(c2ccc(Oc3ccccc3)cc2)OC(=O)N(Nc2ccccc2)C1=O` (centres undefined), for which the Potency is 27.5 µM (active).

Regarding `COC(=O)N(C(=O)N1COC2(C(=O)OC)Cc3cc(Cl)ccc3C2=N1)c1ccc(OC(F)(F)F)cc1` (centres undefined), the Potency entry was “inactive”.

On to `Cc1c(Cl)c(=O)oc2cc(OP(=O)(OCCCl)OCCCl)ccc12`, for which the Potency entry was “inactive”.

For `O=C1NCN(c2ccccc2)C12CCN(CC1COc3ccccc3O1)CC2` (centres undefined), the Potency entry was “inactive”.

`C[C@H]1O[C@@H](O[C@H]2[C@@H](O)C[C@H](O[C@H]3[C@@H](O)C[C@H](O[C@H]4CC[C@@]5(C)[C@H](CC[C@@H]6[C@@H]5CC[C@]5(C)[C@@H](C7=CC(=O)OC7)CC[C@]65O)C4)O[C@@H]3C)O[C@@H]2C)C[C@H](O)[C@@H]1O`: the Potency entry was “inactive”.

With `O=C(Nc1ccc2[nH]ccc2c1)c1cc2cc(F)ccc2n1Cc1cccc(F)c1`, the Potency was 61.1 µM (active).

Consider `Nc1ccccc1C(=O)OC/C=C/c1ccccc1`, for which the Potency result was “inactive”.

In the case of `COc1ccc(OC)c(CC(C)N)c1` (centres undefined), the Potency entry was “inactive”.

Regarding `CC(Cl)CN(C)C` (centres undefined), the Potency result was “inactive”.

For `CCCCCCCCCCCCCC[P+](CCCCCC)(CCCCCC)CCCCCC` (tested in a mixture with another compound), the Potency was 24.3 µM (active).

On to `c1ccc2cc3c(cc2c1)-c1cccc2cccc-3c12`, for which the Potency entry is “inactive”.

Turning to `C=CC(=O)OCC(COC(=O)C=C)(COC(=O)C=C)COC(=O)C=C`, the Potency is 15.4 µM (active).

Another experiment addresses Nuclear receptor subfamily 1 group I member 2 (Homo sapiens) (UniProt O75469). As to the kind of experiment: Human pregnane X receptor (PXR) small molecule agonists, qHTS assay (AID 1346982). Note: nearly all actives have a fitted effect of over 35% in size. Particulars: PXR-Luc HepG2, CYP3A4 luciferase reporter, 24 h; series mostly up to 92.4 µM. The method, boiled down: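 Cells: HepG2 stably carrying PXR-Luc. Medium held 5% charcoal-stripped FBS. Compounds in DMSO added after 5 hr plating, incubated 24 hr, then luminescence quantified with ONE-Glo.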
As for `CC(C)(c1ccc(O)c(-c2ccccc2)c1)c1ccc(O)c(-c2ccccc2)c1`, the Potency is 24.3 µM (active).

Regarding `Fc1ccc(Oc2ccnc3cc(Cl)cc(Cl)c23)cc1`, the Potency was 27.3 µM (active).

Turning to `COc1cc(C=O)cc2c1[C@H](COC(N)=O)[C@]1(OC(C)=O)ON2C[C@H]2[C@@H]1N2C(C)=O`, the Potency result is “inactive”.

With `O=c1ssc(Cl)c1Cl`, the Potency was 27.3 µM (active).

In the case of `c1cc[c]([Sb]([c]2ccccc2)[c]2ccccc2)cc1`, the Potency is 54.5 µM (active).

In the case of `C[C@]12CC[C@@H]3c4ccc(OC(=O)N(CCCl)CCCl)cc4CC[C@H]3[C@@H]1CC[C@@H]2O`, the Potency result is “inactive”.

Take `C=CC(=O)OCCCCOC(=O)C=C`: the Potency entry was “inactive”.

Turning to `CCCCCCCCCCCCCCCC[n+]1ccccc1`, the Potency is 10.1 µM (active) and inactive and 12 µM (active).

Regarding `O=[N+]([O-])c1cc(Cl)ccc1Cl`, the Potency result was “inactive”.

For `ClCc1ccccc1CCl`, the Potency entry is “inactive”.

For `NC(=O)CCl`, the Potency entry was “inactive”.

For the compound `CC1(c2ccc(Oc3ccccc3)cc2)OC(=O)N(Nc2ccccc2)C1=O` (centres undefined), the Potency is 21.8 µM (active).

As to `COC(=O)N(C(=O)N1COC2(C(=O)OC)Cc3cc(Cl)ccc3C2=N1)c1ccc(OC(F)(F)F)cc1` (centres undefined), the Potency is 10.6 µM (active).

For `Cc1c(Cl)c(=O)oc2cc(OP(=O)(OCCCl)OCCCl)ccc12`, the Potency is 11.9 µM (active).

For `O=C1NCN(c2ccccc2)C12CCN(CC1COc3ccccc3O1)CC2` (centres undefined), the Potency is 5.96 µM (active).

Turning to `C[C@H]1O[C@@H](O[C@H]2[C@@H](O)C[C@H](O[C@H]3[C@@H](O)C[C@H](O[C@H]4CC[C@@]5(C)[C@H](CC[C@@H]6[C@@H]5CC[C@]5(C)[C@@H](C7=CC(=O)OC7)CC[C@]65O)C4)O[C@@H]3C)O[C@@H]2C)C[C@H](O)[C@@H]1O`, the Potency entry is “inactive”.

Take `CCC(C)c1cc(C(C)(C)C)cc(-n2nc3ccccc3n2)c1O` (centres undefined): the Potency entry is “inactive”.

Consider `Oc1ccc(C(=C(Cl)Cl)c2ccc(O)cc2)cc1`, for which the Potency was 61 µM (active).

Consider `CC(C)OC(=S)S`, for which the Potency is 17.2 µM (active).

As for `O=C(Nc1ccc2[nH]ccc2c1)c1cc2cc(F)ccc2n1Cc1cccc(F)c1`, the Potency was 24.3 µM (active).

With `CCc1ccccc1C`, the Potency result is “inactive”.

For `Nc1ccccc1C(=O)OC/C=C/c1ccccc1`, the Potency is 21.7 µM (active).

For the compound `COc1ccc(OC)c(CC(C)N)c1` (centres undefined), the Potency result is “inactive”.

On to `CC(Cl)CN(C)C` (centres undefined), for which the Potency entry was “inactive”.

Consider `CCCCCCCCCCCCCC[P+](CCCCCC)(CCCCCC)CCCCCC` (tested in a mixture with another compound), for which the Potency is 2.17 µM (active).

Consider `CCCCCCCCCCCCCCCCCCn1cc[n+](C)c1`, for which the Potency result was “inactive”.

Regarding `c1ccc2cc3c(cc2c1)-c1cccc2cccc-3c12`, the Potency was 2.4 µM (active).

Turning to `CN(C)S(=O)(=O)N(SC(F)(Cl)Cl)c1ccccc1`, the Potency result is “inactive”.

On to `[CH3][Hg][Cl]`, for which the Potency result was “inactive”.

With `COC[C@H](C)N(C(=O)CCl)c1c(C)csc1C`, the Potency result was “inactive”.
